CHT block: inhibitors of human choline transporter CHT. Q9GZV3. 310,000 compounds, 0.86% hits. CHT-expressing cells, membrane potential dye, choline response; hits give low values. B-score at 10 µM;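 active = B-score over 3 SD under the library average, and starting fluorescence ratio not unusually high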;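 note: choline stimulus applied at its EC90 after an EC20 pre-addition; B-score computed on integrated fluorescence ratio after choline addition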
Target sequence (Q9GZV3 whole entry, looked up): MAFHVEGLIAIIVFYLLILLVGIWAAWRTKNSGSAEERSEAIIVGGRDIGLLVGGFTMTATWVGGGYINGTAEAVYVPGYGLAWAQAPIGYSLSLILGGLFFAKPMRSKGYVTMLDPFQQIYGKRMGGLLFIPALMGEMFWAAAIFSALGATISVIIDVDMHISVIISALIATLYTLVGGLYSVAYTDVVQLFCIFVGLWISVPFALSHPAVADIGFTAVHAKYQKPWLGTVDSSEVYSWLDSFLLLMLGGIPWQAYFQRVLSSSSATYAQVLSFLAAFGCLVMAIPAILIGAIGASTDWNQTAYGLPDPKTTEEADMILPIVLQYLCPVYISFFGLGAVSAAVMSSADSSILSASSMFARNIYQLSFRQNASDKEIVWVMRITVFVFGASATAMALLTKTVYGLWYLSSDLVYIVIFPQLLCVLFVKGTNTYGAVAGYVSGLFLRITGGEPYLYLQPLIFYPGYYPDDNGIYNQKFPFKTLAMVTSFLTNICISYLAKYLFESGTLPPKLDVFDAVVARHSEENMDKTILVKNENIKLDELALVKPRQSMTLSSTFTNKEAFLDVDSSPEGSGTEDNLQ
VLA-4 inh: inhibition in a human VLA-4 binding assay | VLA-4 expressing cells, ligand binding flow cytometry | AID 2557 | inhibition, % (about 7 µM as worked out from the volumes in the protocol) | P13612 | 330,000 compounds, 0.2% hits; in the data active = inhibition above about 50%
Platelet DG rel: modulates dense granule release in human platelets. human platelet-rich plasma, SFLLRN dense granule ATP release, luminescence. inhibition, %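 (compounds screened at 7.5 µM in platelet-rich plasma)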. 300,000 compounds, 0.22% hits;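 active = mean replicate score, as percent of positive control, at or above 50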
CHT allo act: human CHT allosteric activation | Q9GZV3 | B-score at 10 µM | 310,000 compounds, 0.49% hits | CHT-expressing cells, membrane potential dye, choline EC20; hits give high values; LV-AA mutant CHT in HEK293 cells;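 active = initial fluorescence not abnormally high and integrated response B-score, plate-corrected, over 3 SD above library mean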
AI-2 QS modul: Vibrio harveyi AI-2 quorum sensing modulation; Vibrio harveyi JMH597 AI-2 luminescence/OD600 ratio, 9 h; hits give low values; strain lacks LuxN and CqsS sensors; 0 = neutral-control median; activity change, % at 7.5 µM; 300,000 compounds, 0.4% hits; AID 2094; in the data active = activity change below about -75%, passing the limit was not always enough;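 note: luminescence divided by OD600 gain over 9 h not by final OD600 alone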
HIF act: HIF pathway transcriptional activation; U2OS HRE-luciferase reporter, luminescence; normalized: DMSO 0%, desferrioxamine 100%; activation, % at 7.5 µM (by protocol); 300,000 compounds, 0.32% hits; AID 1910;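 active = mean activation of at least 10% of the iron chelator positive control signal, with at least half of replicates also reaching 10%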
Numbers without * were called inactive; i = inactive; x = no result given. In the library only some 2.2% were active in any assay of this set; here they are far more common.

SMILES	CHT block	VLA-4 inh	Platelet DG rel	CHT allo act	AI-2 QS modul	HIF act
CCCCn1c(SCC(N)=O)nc2ccc(N3CCOCC3)cc2c1=O	i	-6	-11	i	23	0
Cc1ccc(-n2c(C)cc(/C=c3/sc4nc5ccccc5n4c3=O)c2C)cc1	i	-4	61*	i	8	-1
Cc1ccc(NC(=O)CCc2c(C)[nH]c(=O)c(C#N)c2C)cc1	i	4	30	i	32	-1
Oc1c(C(c2cccs2)N2CCOCC2)sc2ncnn12 (centres undefined)	i	-23	55*	i	27	0
COc1cc(/C=N/NC(N)=O)c(Br)cc1OCC(=O)Nc1ccccc1C	i	1	80*	i	5	0
Cc1ccc(C(=O)O/N=C(\N)c2ccccn2)c(Cl)c1	i	7	76*	i	29	-6
COc1ccc(NC(=O)CNC(=O)Cc2cccc3ccccc23)c(OC)c1	i	-6	-1	i	18	93*
COC(=O)c1cn(C)c2ccc(S(=O)(=O)N3CCCCC3)cc2c1=O	x	x	0	x	21	90*
O=C(NCCSc1c[nH]c2ccccc12)c1c(F)cccc1F	i	8	74*	i	27	0
CC(=O)NC(CC(=O)Oc1ccc(C)cc1Br)c1ccccc1 (centres undefined)	i	-5	1	i	-29	0
CCC(=O)NC(c1ccc(OC)cc1)c1cc(Cl)c2cccnc2c1O (centres undefined)	i	-2	-6	i	64	23*
CCc1cc(C(=O)NNC(=S)NC2CCCCC2)cs1	i	-14	-31	i	33	2
CCCC(=O)NC(c1ccccc1)c1ccc2cccnc2c1O (centres undefined)	i	4	-2	i	x	51*
Cc1cc(C)c2c(N)c(C(=O)Nc3ccccc3F)sc2n1	i	13	2	i	22	30*
O=C(NCc1ccco1)c1sc(=S)n2c1[nH]c(=O)c1ccccc12	i	0	1	i	33	0
COc1ccc(C(=O)NC(Cn2ccnc2)C(C)(C)C)cc1OC1CCN(C(C)C)CC1 (centres undefined)	-8.7*	2	0	i	9	0
CCn1c(=O)cc(SCC(=O)NCc2ccco2)c2ccccc21	i	11	8	i	-6	0
CN(C(=O)CSc1nnc(-c2c[nH]c3ccccc23)n1C1CC1)C1CCS(=O)(=O)C1 (centres undefined)	x	-7	x	x	x	x
COc1cccc(C(NC(C)=O)c2ccc3cccnc3c2O)c1 (centres undefined)	i	10	1	i	x	38*
CC(=O)c1ccc(N2CCN(C(=O)c3cc(-c4ccncc4)nc4ccc(Cl)cc34)CC2)cc1	i	17	3	i	16	0
CCCCOC(=O)CCc1c(C)[nH]c(=O)c(C#N)c1C	i	18	61*	i	16	0
Cc1noc(C)c1C(=O)OCC(=O)Nc1ncc(C(F)(F)F)cc1Cl	x	-16	x	x	x	x
COc1ccc(-c2sc(Nc3ccccc3)n[n+]2-c2ccc(F)cc2)c(C)c1C	-5.4*	14	4	i	10	0
O=C(CCNC(=O)c1ccc(Cl)cc1)NCCCN1CCOCC1	x	39	x	x	x	x
CCCc1ccc(Oc2cn[nH]c2-c2ccc(O)c(C)c2O)cc1	i	13	9	i	-94*	0
SMILES	CHT block	VLA-4 inh	Platelet DG rel	CHT allo act	AI-2 QS modul	HIF act
Cc1c(Cl)cccc1NC(=O)c1cc(S(=O)(=O)N2CCOCC2)cn1C	i	-11	-4	i	32	0
Cc1ccc(-c2nn(C)c(=O)c3ccccc23)cc1CNC(=O)NC1CCCCC1	i	4	-7	i	22	0
COc1cccc(NC(=O)C(C)N2C(=O)c3ccccc3C2=O)c1 (centres undefined)	i	24	2	i	-18	0
Cc1n[nH]c(C)c1CCCCOc1ccccc1F	i	-3	x	i	23	1
Cc1cccc(NC(=O)CC2SC(=O)N(c3ccccc3)C2=O)c1 (centres undefined)	i	-9	67*	i	29	0
COc1ccc(COC(=O)c2cccc(S(=O)(=O)N3CCCC3)c2)cc1F	i	0	-11	i	-1	0
COc1cc(OC)cc(N2C(=O)CC(N3CCC(C(=O)N4CCCCC4)CC3)C2=O)c1 (centres undefined)	i	-7	-9	i	8	0
COc1cccc(/C=N/Nc2ccc(S(=O)(=O)O)cc2)c1O	i	2	56*	i	13	0
CCOCCCN(C)C1CCN(C(=O)c2oc3ccccc3c2NC(=O)COc2ccc(F)cc2)CC1	-7.2*	10	2	i	29	1
CC1(C(=O)OCC(=O)Nc2ccc3ccccc3c2)CC1(Cl)Cl (centres undefined)	i	-1	-4	i	-33	3
COc1cc(C(=O)Oc2ccccc2/C=N/NC(=O)c2ccc(Cl)cc2)cc(OC)c1OC	i	-4	1	i	14	71*
CC(C)(C)OC(=O)CNC(=O)c1[nH]cnc1C(=O)NC(c1ccccc1)c1ccccc1	i	17	0	i	17	-3
Nc1ccc(C(=O)Nc2ccc3nc(-c4ccncc4)[nH]c3c2)cc1	i	1	8	i	15	256*
NC(=O)c1ccc(=O)n(Cc2ccc(F)c(F)c2)c1	i	32	-3	i	0	-1
Cc1cccc(NC(=O)c2ccc3nc(N4CCOCC4)sc3c2)c1C	i	3	4	i	-4	0
CCCOc1ccc(-c2nc(=S)[nH][nH]2)cc1	i	4	1	i	-84*	2
CC1=NN(c2ccccc2)C(=O)C1C=Nc1ccccc1O (centres undefined)	-5.2*	10	3	i	-20	0
O=S(=O)(NC1=NCCCCC1)c1cc(F)ccc1F	x	10	x	x	x	x
CC1=NNC(=O)C1CC(=O)N/N=C(\C)c1ccco1 (centres undefined)	i	6	-5	i	19	0
CCn1c(C(=O)N2CCC(C(=O)NCCCSC3CCCCC3)CC2)cc2sccc21	i	8	69*	i	51	0
O=C(NCC1CCCO1)c1cnn2c1NC(c1ccccc1)CC2C(F)(F)F (centres undefined)	i	4	11	i	11	0
CCCCn1c(CCNC(=O)CCC)nc2ccccc21	i	20	0	i	20	0
CCCCCCCCCCOC(=O)Cn1c(COc2ccccc2)[n+](C)c2ccccc21	i	-11	1	i	30	1
CCN(C[C@H]1N[C@@](C)(C(=O)OC)[C@H]2C(=O)N(Cc3ccccc3)C(=O)[C@@H]12)S(=O)(=O)c1ccc(OC)cc1	x	-4	x	x	x	x
CC(=O)c1ccc(C(=O)N2CCCC(Nc3ccc(C(C)C)cc3)C2)s1 (centres undefined)	i	-14	-16	i	13	13*
CCc1ccc(CNC(=O)c2ccc(OC)c(OC3CCN(C(C)C)CC3)c2)nc1	-9.6*	-1	-4	i	25	-1
CCc1cc2c3c([nH]c2cc1S(=O)(=O)NCCCOC)CC(C)(C)CC3=O	i	15	-1	i	8	0
COc1ccc(NC(=O)NCc2ccc(Cl)cc2)cc1	i	-9	x	i	-16	x

Source: PubChem BioAssay (several laboratories)
